Test results from PubChem BioAssay AID743269 (The Scripps Research Institute Molecular Screening Center, 2014).
Hit rate of the full screen: of about 370,000 compounds, about 2,400 (0.65%) were called active. What follows is part of a selection rich in actives, with near analogues and random picks from the rest. Unmarked numbers belong to inactive results.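 Rule for the calls: active = inhibition above the screen-wide mean plus 3 SD (cut at about 13% in these data); inactive = the rest.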

Test system: HIV-1 integrase (with human LEDGF/p75)
Assay: blockers of LEDGF/p75-dependent integrase strand transfer – biochemical, TR-FRET, high throughput, primary screen (AID 743269);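 note: signal is the Cy5 over europium emission ratio at 671 and 618 nm; 0% = plate median of compound wells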
Conditions: TR-FRET IN-LEDGF/p75 DNA integration, Eu/Cy5; at 3.7 µM; active compounds read high

In order of falling inhibition:
1. CCN(C(=O)COC(=O)CCC(=O)c1cccs1)C1CCCCC1  9.09%
2. COC(=O)[C@]1(C#N)CC(=O)N(CC2CCCCC2)[C@@H]1c1ccccc1  8.17%
3. CC(CCN1CCC(C(O)(c2ccccc2)c2ccccc2)CC1)Oc1ccc([N+](=O)[O-])cc1Cl (stereo not given)  5.97%
4. COc1ccc2c(C)cc(SCC(=O)NCC3CCCO3)nc2c1 (stereo not given)  5.4%
5. O=C(Nc1nnc(-c2ccccc2F)s1)c1ccccc1F  5.09%
6. Brc1ccc(C2CC(c3ccccc3)=Nc3ccccc3N2)cc1 (stereo not given)  5.04%
7. O=C(OCCOc1ccccc1Cl)c1cc(S(=O)(=O)N2CCCCC2)ccc1N1CCOCC1  4.88%
8. Cc1ccc(S(=O)(=O)N[C@H](CO)C(C)C)cc1  4.45%
9. C[C@@H]1ON(C)[C@H]2C[C@H]3c4[nH]c5cccc(-c6ccc7c(c6)OCO7)c5c4CCN3C[C@@H]12  4.41%
10. O=C(NCc1cccs1)C1CCCN(S(=O)(=O)c2ccc([N+](=O)[O-])cc2)C1 (stereo not given)  4.07%
11. O=C(CSc1nnc(-c2ccccn2)n1-c1ccccc1)Nc1ccc2cn[nH]c2c1  3.75%
12. O=C(CSc1nc2c(c(=O)[nH]1)CCCC2)N1CCCCC1  3.68%
13. CCOC(=O)C1CCN(C(=O)C(C)(C)NC(=O)Nc2ccc(F)c(F)c2)CC1  3.2%
14. CN[C@H]1C[C@H]2c3cc(N4CCOCC4)ccc3CCN2C[C@H]1[C@H](C)O  3.07%
15. COP(=O)(O)CNC(=O)OCc1ccccc1  2.52%
16. CCC(=O)OCCCN1C(=O)CCC12CCC(c1ccccc1)CC2 (stereo not given)  2.48%
17. Cc1cc(NS(=O)(=O)c2ccc(NC(=O)CSc3nnc(-c4ccc(C(C)(C)C)cc4)n3Cc3ccco3)cc2)nc(C)n1  2.06%
18. CC(=O)Nc1ccc(C(=O)OCC(=O)Nc2ccc([N+](=O)[O-])cc2C(F)(F)F)cc1  1.78%
19. O=C(CCCCCN1C(=O)C2C3C=CC(C3)C2C1=O)Nc1ccccn1 (stereo not given)  1.71%
20. COc1ccc(C(=O)C(C)OC(=O)c2cccc(S(=O)(=O)Nc3c(C)n(C)n(-c4ccccc4)c3=O)c2)cc1 (stereo not given)  1.63%
21. Cc1cc(C)n2ncc(C(=O)Nc3ccc4c(c3)OCCO4)c2n1  1.44%
22. Cc1ccc(C)c(NC(=O)CCS(=O)(=O)c2ccccc2)c1  1.44%
23. C[C@H](NC(=O)c1ccccc1Cl)C(=O)OCC(=O)N1CCN(c2ccccc2)CC1  1.43%
24. O=C(COC(=O)c1cc(S(=O)(=O)N2CCOCC2)ccc1F)NC1CC1  1.33%
25. CN1C(=O)c2cc(NS(C)(=O)=O)ccc2OC[C@@H]2O[C@@H](CC(=O)NCc3ccc(-c4ccccc4)cc3)CC[C@H]21  0.81%
26. CCC[C@H]1C(=O)CC[C@@]23CCCN2C(=O)CCC[C@@H]13  0.78%
27. O=C(Nc1cc2c3c(c1)C1CCCC1CN3CC1CCCC21)c1ccc([N+](=O)[O-])cc1 (stereo not given)  0.76%
28. Fc1ccc2nc(COCc3nc4ccc(F)cc4[nH]3)[nH]c2c1  0.7%
29. CCOc1ccc(NC(=O)c2cccc3c2C(=O)N(CC2CCCO2)C3)cc1 (stereo not given)  0.61%
30. CCOC(=O)c1[nH]c(C)c(C(=O)OCC(=O)N2c3ccccc3CC2C)c1C (stereo not given)  0.57%
31. CCOC(=O)C1=C(C)c2ccccc2OC1C(=O)OCC (stereo not given)  0.5%
32. CCOC(=O)C(=O)N(Cc1ccccc1)c1ccccc1C(=O)Nc1cc(OC)ccc1OC  0.37%
33. Cc1ccc(S(=O)(=O)N/N=C(\c2ccccc2)C2CC2)cc1  0.27%
34. C#CCNC(=O)C[C@H]1C[C@@]2(C(=O)OC)C(=C[C@H](C(C)C)O[C@@H]2C2CC2)N(Cc2ccco2)C1=O  0.25%
35. CC1CCN(C(=O)COC(=O)CCC(=O)c2cccs2)CC1  0.03%
36. COc1ccc(CCC(C)N2CCc3ccccc3C2)cc1 (stereo not given)  0%
37. Cc1cc2nc3c(=O)[nH]c(=O)nc-3n(C[C@H](O)[C@H](O)[C@H](O)CO)c2cc1C  -0.23%
38. CCOC(=O)N1CCN(C(=O)C[C@@H]2C(=O)N(CCc3ccc(Cl)cc3)C3=CCCC[C@]32C(=O)OCC)CC1  -0.28%
39. O=C1CC[C@@]23CCCN2C(=O)CCC[C@H]3[C@H]1Cc1ccccc1  -0.34%
40. COc1ccc(CNC(=O)C(C)NCc2ccccc2Cl)cc1 (stereo not given)  -0.38%
41. CC[C@@H](CCC(=O)N(c1ccccc1)c1ccccc1)C1CC1  -0.47%
42. COc1ccccc1CCNC(=O)C1CCN(c2nc(C)cc(C)n2)CC1  -0.51%
43. C[C@@H](NC(=O)c1ccccc1OCC(=O)Nc1ccc(I)cc1)C(=O)N(C)Cc1ccccc1  -0.62%
44. O=C1CC(c2ccc3c(c2)OCO3)N=C2N(CC3CC3)C/C(=C/c3ccccc3)N12 (stereo not given)  -0.65%
45. CC(CCN1CCC(C(O)(c2ccccc2)c2ccccc2)CC1)Oc1ccc(Cl)cc1 (stereo not given)  -0.76%
46. CNC(=O)COc1ccc(S(=O)(=O)Nc2ccccc2)cc1  -0.9%
47. Cc1ccccc1CN1CCCCC(NC(=O)Nc2ccccc2F)C1=O (stereo not given)  -1.11%
48. CCOC(=O)[C@]12CCCCC/C=C\1N(Cc1ccc(OC)cc1)C(=O)[C@H]2CC(=O)N1CCOCC1  -1.27%
49. O=C(Nc1ccccc1F)c1ccccc1-c1ccccc1  -1.52%
50. COc1ccc(-n2c(SCC(=O)Nc3ccccc3-c3ccccc3)nnc2-c2cccnc2)cc1  -1.52%
51. O=C(NCC1COc2ccccc2O1)c1ccc(NC(=O)c2cc(F)ccc2F)cc1 (stereo not given)  -2.1%
52. COCCn1nnnc1C(c1ccccc1Cl)N1CCN(c2ccccc2OC)CC1 (stereo not given)  -2.12%
53. Cc1ccc(/C=N/NC(=O)c2sccc2OCc2ccc(F)cc2)cc1  -2.37%
54. COC(=O)[C@]12C[C@H](CC(=O)NCc3ccccc3)C(=O)N(CCc3ccc(OC)c(OC)c3)C1=C[C@H](C(C)(C)C)O[C@@H]2C  -2.49%
55. CCCNC(=O)CSc1nc(Cc2ccccc2)nc2ccccc12  -2.65%
56. O=C(Nc1cc(F)cc(F)c1)OC1CCC12CCC(c1ccccc1)CC2 (stereo not given)  -2.65%
57. CCCNC(=O)Nc1ccc2c(c1)C(=O)N(C)[C@H]1CC[C@H](CC(=O)NCC3CCCCC3)O[C@@H]1CO2  -2.65%
58. Cc1c(Cl)c([N+](=O)[O-])nn1Cc1ccc(C(=O)N/N=C\c2cc(Cl)ccc2O)o1  -2.68%
59. COc1cc(/C=C/C(=O)n2cnc3ccccc32)cc(OC)c1OC  -2.83%
60. C=CCN1C(=O)[C@@H](CC(=O)N2CCN(C(=O)c3ccco3)CC2)[C@]2(C(=O)OC)CCCCC=C12  -3.78%
61. Cc1cc(NS(=O)(=O)c2ccc(NC(=O)CSc3nnc(SCc4ccc(F)cc4)s3)cc2)nc(C)n1  -3.91%
62. COc1ccc(NC(=O)N2CCCC2C(=O)NCc2ccccc2Cl)cc1 (stereo not given)  -4.21%
63. COc1ccc(CSc2nnc(SCC(=O)Nc3ccccc3C(F)(F)F)s2)cc1  -4.35%
64. CCCOc1ccc(Oc2c(Cl)cnn(Cc3cccc4ccccc34)c2=O)cc1  -4.41%
65. C=C(C)C#CC(Cc1ccccc1)NCC1CC1 (stereo not given)  -6.26%
66. CC(=O)Nc1ccc(NC(=O)CSc2nnc(COc3ccccc3C)n2CC2CCCO2)cc1 (stereo not given)  -8.13%
67. Cc1ccc(C)c(OCCC(=O)OCC(=O)N2CCN(c3ccccc3)CC2)c1  -9.14%

In the case of CCOc1cccc(=O)c2c(C)n(CC3CCCO3)c(C)c12 (stereo not given), the inhibition is reported as 19.8% (active).
In the case of NC(=O)c1ccccc1NC(=O)c1ccccc1F, the inhibition is reported as 30.1% (active).
For COCCn1nnnc1C(c1cc2ccc(OC)cc2[nH]c1=O)N1CCc2ccccc2C1 (stereo not given), the inhibition was 23.1% (active).
CCOC(=O)c1c(C)[nH]c2c1-c1ccccc1C(=O)C2=O was tested, and the inhibition was 35% (active).
With CCN(CC)CCCC(C)n1c2nc(=O)[nH]c(=O)c-2nc2cc(Cl)ccc21 (stereo not given) the inhibition was 19.5% (active).
In the case of Cc1cc(SCC(=O)NCCN2C(=O)CSC2=O)nc2ccccc12, the inhibition is reported as 24.8% (active).
c1ccc(C2=Nc3cccc4cccc(c34)N2)cc1 was tested, and the inhibition was 15.3% (active).
For Cn1ccc(=Nc2ccc(NC(=O)c3ccc(N=c4ccn(C)c5ccc([N+](=O)[O-])cc45)cc3)cc2)cc1, the inhibition was 19.9% (active).
Cc1cc(=O)n2[nH]c(-c3sccc3-n3c(C)ccc3C)cc2n1 was tested, and the inhibition was 55.6% (active).
In the case of O=C(COC(=O)CCC(=O)c1cccs1)NCc1ccco1, the inhibition is reported as 38.8% (active).
With Cc1cc(C(=O)N/N=C/c2ccc(O)c([N+](=O)[O-])c2)c(C)n1-c1ccc(F)cc1 the inhibition was 18.1% (active).
In the case of O=C(OCCOc1ccccc1F)c1cc(S(=O)(=O)N2CCOCC2)ccc1F, the inhibition is reported as 13.4% (active).
In the case of COc1ccc2[nH]c3c(C)c4cc[n+](C)cc4c(C)c3c2c1, the inhibition is reported as 28% (active).
For Cc1ccc(-c2nn(-c3ccccc3)cc2/C=C2\SC(=S)N(CCCCCC(=O)O)C2=O)o1, the inhibition was 13.6% (active).
In the case of O=C(OCC(=O)N1CCN(c2ccccc2)CC1)c1ccc([N+](=O)[O-])s1, the inhibition is reported as 16.4% (active).
COc1ccc(NC(=O)C(NC(C)=O)C(=O)NCc2ccccc2Cl)cc1 (stereo not given) was tested, and the inhibition was 41.8% (active).
COc1ccc(S(=O)(=O)/N=C2\C=C(NS(=O)(=O)c3ccccc3)C(=O)c3ccccc32)cc1 was tested, and the inhibition was 15.6% (active).
In the case of Cc1ccc(S(=O)(=O)/N=C2\C=C(NS(=O)(=O)c3ccc(C)cc3)C(=O)c3ccccc32)cc1, the inhibition is reported as 14.9% (active).
